Reference: PubChem BioAssay AID1159580 (chemical genetic matrix, 2015)
Where “and” joins values, the source holds several entries; their conditions need not be identical. Equal entries are not always repeated. Out of some 5,500 compounds screened, about 2,000 (36%) were called active. About 18% were inconclusive and are not listed. Rule as the data show it: active = normalized growth mostly below about 0.91 (no sharp cut-off); inconclusive = no clear call, values can overlap the other calls; inactive = mostly above about 0.92. The list shows a part of the results.

Experiment: chemical genetic growth profiling, strain panel (AID 1159580);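 also: tested at 20 µM; growth read once vehicle control cultures reached saturation at 30 °C; 1 = growth at the plate median or of vehicle wells; lower values mean less growth of the strain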
Details: S. cerevisiae deletion strains, growth OD

Measured: normalized growth

CC1O[C@@H](Oc2c(-c3ccc(O)c(O)c3)oc3cc(O)cc(O)c3c2=O)[C@H](O)[C@H](O)[C@H]1O (some centres not stated)
inactive: locus YAL013W, strain DEP1, hits give low values 1 | locus YAL021C, strain ccr4, hits give low values 1 | locus YAL026C, strain drs2, hits give low values 0.996 | locus YAL030W, strain snc1, hits give low values 0.999 | locus YBL061C, strain skt5, hits give low values 0.993 | locus YBR009C, strain hhf1, hits give low values 0.99 | locus YBR021W, strain FUR4, hits give low values 1.01 | locus YBR023C, strain chs3, hits give low values 0.995 | locus YBR171W, strain sec66, hits give low values 0.971 | locus YBR229C, strain ROT2, hits give low values 1 | locus YBR231C, strain swc5, hits give low values 0.985 | locus YBR279W, strain paf1, hits give low values 0.995 | locus YCL011C, strain gbp2, hits give low values 0.997 | locus YCL016C, strain dcc1, hits give low values 0.993 | locus YCL029C, strain bik1, hits give low values 0.978 | locus YCL061C, strain MRC1, hits give low values 0.985 | locus YCL069W, strain vba3, hits give low values 0.991 | locus YCR088W, strain abp1, hits give low values 0.985 | locus YDL005C, strain med2, hits give low values 0.979 | locus YDL035C, strain GPR1, hits give low values 1 | locus YDL040C, strain nat1, hits give low values 0.984 | locus YDL074C, strain BRE1, hits give low values 0.965 | locus YDL101C, strain DUN1, hits give low values 0.991 | locus YDL134C, strain PPH21, hits give low values 1 | locus YDL185W, strain tfp1, hits give low values 0.956 | locus YDL192W, strain arf1, hits give low values 0.985 | locus YDR001C, strain nth1, hits give low values 0.999 | locus YDR069C, strain doa4, hits give low values 0.985 | locus YDR101C, strain arx1, hits give low values 0.999 | locus YDR137W, strain rgp1, hits give low values 1.01 | locus YDR150W, strain NUM1, hits give low values 0.998 | locus YDR159W, strain sac3, hits give low values 0.97 | locus YDR162C, strain NBP2, hits give low values 1 | locus YDR195W, strain ref2 0.967 | locus YDR297W, strain sur2, hits give low values 0.987 | locus YDR318W, strain mcm21, hits give low values 0.986 | locus YDR334W, strain swr1, hits give low values 0.995 | locus YDR335W, strain msn5, hits give low values 1 | locus YDR388W, hits give low values 0.994 | locus YDR392W, strain spt3, hits give low values 0.98 | locus YDR502C, strain sam2, hits give low values 1.01 | locus YEL003W, strain gim4, hits give low values 0.994 | locus YEL037C, strain rad23, hits give low values 0.997 | locus YEL061C, strain CIN8 (second series), hits give low values 0.995 | locus YEL061C, strain CIN8, hits give low values 0.996 | locus YER015W, strain faa2, hits give low values 0.973 | locus YER016W, strain bim1, hits give low values 0.994 | locus YER110C, hits give low values 0.993 | locus YER111C, strain swi4, hits give low values 0.997 | locus YER155C, strain BEM2 (second series), hits give low values 0.982 | locus YER155C, strain BEM2, hits give low values 0.995 | locus YER167W, strain BCK2, hits give low values 0.999 | locus YFR010W, strain ubp6, hits give low values 0.988 | locus YGL078C, strain dbp3, hits give low values 0.992 | locus YGL086W, strain mad1, hits give low values 1.03 | locus YGL167C, strain pmr1, hits give low values 0.99 | locus YGL173C, strain kem1, hits give low values 0.979 | locus YGL227W, strain vid30, hits give low values 0.979 | locus YGL240W, strain doc1, hits give low values 0.976 | locus YGL248W, strain PDE1, hits give low values 1 | locus YGL253W, strain hxk2, hits give low values 0.985 | locus YGR078C, strain PAC10, hits give low values 0.98 | locus YGR135W, strain pre9, hits give low values 0.989 | locus YGR229C, strain SMI1, hits give low values 1 | locus YGR252W, strain gcn5, hits give low values 1.18 | locus YHR013C, strain ard1, hits give low values 0.982 | locus YHR027C, strain rpn1, hits give low values 0.988 | locus YHR030C, strain SLT2, hits give low values 0.997 and 0.954 | locus YHR079C, strain IRE1 (second series), hits give low values 0.989 | locus YHR079C, strain IRE1, hits give low values 0.962 | locus YHR094C, strain hxt1, hits give low values 0.982 | locus YHR129C, strain ARP1, hits give low values 0.987 | locus YHR142W, strain chs7, hits give low values 0.995 | locus YHR200W, strain rpn10, hits give low values 0.986 | locus YIL066C, strain RNR3, hits give low values 1 | locus YIL073C, strain SPO22, hits give low values 0.95 | locus YIL125W, strain kgd1, hits give low values 0.987 | locus YIR030C, strain dcg1, hits give low values 0.991 | locus YJL092W, strain hpr5, hits give low values 0.985 | locus YJL095W, strain BCK1 (second series), hits give low values 0.998 | locus YJL095W, strain BCK1, hits give low values 0.952 and 0.984 | locus YJL115W, strain asf1, hits give low values 0.991 | locus YJL129C, strain trk1, hits give low values 1 | locus YJL134W, strain LCB3, hits give low values 0.997 | locus YJL154C, strain vps35, hits give low values 0.993 | locus YJL164C, strain tpk1, hits give low values 0.984 | locus YJL166W, strain qcr8, hits give low values 0.994 | locus YJL168C, strain set2, hits give low values 0.996 | locus YJL187C, strain SWE1 (second series), hits give low values 0.988 | locus YJL187C, strain SWE1, hits give low values 0.989 | locus YJR043C, strain POL32, hits give low values 0.987 | locus YJR066W, strain TOR1, hits give low values 0.922
